Among the test systems are HCT-15 colon; HT29 colon; SNB-75 CNS; SNB-19 CNS; U251 CNS; PC-3 prostate; SK-MEL-5 melanoma; UACC-62 melanoma; LOX IMVI melanoma; SK-MEL-28 melanoma; SK-MEL-2 melanoma; EKVX NSCLC; SN12C renal; UO-31 renal; TK-10 renal; ACHN renal; CAKI-1 renal; A498 renal; CCRF-CEM leukemia; MOLT-4 leukemia.
What all share (experiment): NCI-60 one-dose screen, 48 h (100 = growth as untreated, 0 = no growth, -100 = all killed)
What all share (details): 10 µM unless noted

This is part of a sample that, as a whole, favours compounds with a hit. Of some 83,000 tested, about 20% had one in any assay.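 Single-concentration screen, 48 h exposure, 96-well plates. Endpoint: percent growth. Below 10 = active.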 A number with no mark means an inactive call. Calls of active or inactive are those of the source.

In the case of `CC1=C(C)C(=O)C(Nc2ccc3c(c2)OCCO3)=C(Br)C1=O`, the growth in the assay on HCT-15 colon is 98.1%; in the assay with HT29 colon it was 108%; in the assay with SNB-75 CNS, 83.7%; with SNB-19 CNS, 98.5%; in the assay on U251 CNS, 103%; in the assay with PC-3 prostate it was 86%. Besides, the growth is 89.1% in the assay on SK-MEL-5 melanoma; 92.1% in the assay with UACC-62 melanoma; 20.3% in the assay on LOX IMVI melanoma; 107% in the assay on SK-MEL-28 melanoma; 114% with SK-MEL-2 melanoma; 73.7% with EKVX NSCLC. The growth in the assay on SN12C renal was 99.7%; with UO-31 renal, 95.8%; with TK-10 renal, 135%; with ACHN renal, 101%; in the assay on CAKI-1 renal it was 102%; in the assay with A498 renal it was 103%. Also, the growth with CCRF-CEM leukemia is 13.2%; with MOLT-4 leukemia it was -7.79% (active).
On to `Cc1ccc2c(n1)C(=O)C(Cl)=C(Nc1ccccc1C(=O)OC(C)(C)C)C2=O`, for which the growth with HCT-15 colon was -66.2% (active); in the assay with HT29 colon, 26.2%; in the assay on SNB-75 CNS, 98.6%; in the assay with SNB-19 CNS, 80.4%; in the assay with U251 CNS it was 71.5%; with PC-3 prostate, 67.1%. Further, the growth in the assay with SK-MEL-5 melanoma was 45.3%; with UACC-62 melanoma, 79%; in the assay with LOX IMVI melanoma it was -72.5% (active); with SK-MEL-28 melanoma, 34.6%; with SK-MEL-2 melanoma, 93.6%; with EKVX NSCLC it was 28%. For the same molecule, the growth in the assay with SN12C renal was 52.6%; in the assay with UO-31 renal, -62.7% (active); with TK-10 renal, -84.6% (active); in the assay on ACHN renal, -73.6% (active); in the assay on CAKI-1 renal it was -92.4% (active); with A498 renal, 92.3%. Moreover, the results for the growth in the assay on CCRF-CEM leukemia and in the assay with MOLT-4 leukemia were -27.1% (active) and -32.6% (active), respectively.
For the molecule `COc1ccc2[nH]cc(-c3nn4cc(-c5ccncc5)nc4s3)c2c1`, the growth was 37.8% with HCT-15 colon; 66.6% with HT29 colon; 61.7% with SNB-75 CNS; 75.3% with SNB-19 CNS; 67.9% in the assay on U251 CNS; 45.7% in the assay with PC-3 prostate. Moreover, the growth in the assay with SK-MEL-5 melanoma was 67.4%; in the assay with UACC-62 melanoma, 63.8%; in the assay on LOX IMVI melanoma, 57.8%; in the assay with SK-MEL-28 melanoma, 112%; in the assay with SK-MEL-2 melanoma it was 101%; with EKVX NSCLC, 55.4%. The growth was 83.5% in the assay on SN12C renal; 23.3% in the assay with UO-31 renal; 109% in the assay on TK-10 renal; 57.5% in the assay on ACHN renal; 56.9% in the assay on CAKI-1 renal; 68.9% in the assay on A498 renal. Besides, the figures for the growth in the assay with CCRF-CEM leukemia and with MOLT-4 leukemia were 37.9% and 50.4%, respectively.
Consider `CCNC(=O)Oc1ccc(/C(=C(/C)c2ccc(OC)cc2)c2ccc(OCCN3CCCCCC3)cc2)cc1`, for which the growth with HCT-15 colon was -25.8% (active); in the assay on HT29 colon, 10.5%; in the assay on SNB-75 CNS, 59.4%; in the assay with SNB-19 CNS, 61%; in the assay with U251 CNS, 38.8%; with PC-3 prostate, 31.3%. Besides, the growth with SK-MEL-5 melanoma is 78.5%; in the assay with UACC-62 melanoma it was 41%; with LOX IMVI melanoma, -6.62% (active); in the assay on SK-MEL-28 melanoma it was 19.8%; in the assay on SK-MEL-2 melanoma, 83.4%; in the assay with EKVX NSCLC it was 69.7%. Besides, the growth in the assay on SN12C renal was 59.4%; with UO-31 renal it was 0.828% (active); in the assay on TK-10 renal, 116%; in the assay with ACHN renal, 61.3%; in the assay on CAKI-1 renal, 14.5%; with A498 renal, 54.8%. In addition, the growth in the assay on CCRF-CEM leukemia was 36.8%; in the assay with MOLT-4 leukemia it was 17.2%.
Consider `CCOC(=O)c1ccc(NC2=CC(=O)C(C)=C(C)C2=O)cc1`, for which the growth in the assay on HCT-15 colon was 88.5%; with HT29 colon, 110%; in the assay on SNB-75 CNS, 78.7%; with SNB-19 CNS, 71.9%; in the assay with U251 CNS, 81.6%; in the assay with PC-3 prostate, 49%. Moreover, the growth in the assay on SK-MEL-5 melanoma was 91.6%; in the assay with UACC-62 melanoma, 74.1%; in the assay on LOX IMVI melanoma, 46%; with SK-MEL-28 melanoma, 109%; in the assay on SK-MEL-2 melanoma, 96.1%; in the assay on EKVX NSCLC it was 94.6%. Further, the growth in the assay on SN12C renal was 93.8%; in the assay on UO-31 renal, 73.9%; in the assay with TK-10 renal, 137%; with ACHN renal, 89.9%; in the assay with CAKI-1 renal, 69.3%; with A498 renal it was 84.3%. For the same molecule, the growth with CCRF-CEM leukemia was 54.4%; in the assay with MOLT-4 leukemia it was 41.3%.
In the case of `CN1CCN(c2ccc(Nc3nc(NCCCNS(=O)(=O)c4cccc(F)c4)c4sccc4n3)cc2)CC1`, the growth was 17.3% with HCT-15 colon; -68.7% (active) in the assay with HT29 colon; 82.1% in the assay with SNB-75 CNS; 48.7% in the assay with SNB-19 CNS; 6.85% (active) in the assay on U251 CNS; 63.1% in the assay on PC-3 prostate. Besides, the growth in the assay on SK-MEL-5 melanoma was -77.6% (active); in the assay on UACC-62 melanoma, 0.267% (active); in the assay with LOX IMVI melanoma, -58.1% (active); with SK-MEL-28 melanoma, -77.4% (active); in the assay on SK-MEL-2 melanoma it was 96.8%; in the assay on EKVX NSCLC, 83.3%. In addition, the growth in the assay on SN12C renal was 67.4%; in the assay with UO-31 renal, 54.2%; in the assay on TK-10 renal it was 91.6%; with ACHN renal, 7.69% (active); with CAKI-1 renal, 17.9%; with A498 renal, 67.6%. The growth in the assay on CCRF-CEM leukemia is 19.2%; with MOLT-4 leukemia, 13.3%.
For `O=C(CSc1nnc(-c2ccc(Cl)cc2)n1-c1ccccc1)Nc1ccc(Cl)cc1`, the growth is 81.5% with HCT-15 colon; 62.6% in the assay with HT29 colon; -11.2% (active) in the assay with SNB-75 CNS; 59.6% in the assay with SNB-19 CNS; 32.7% in the assay with U251 CNS; 61.4% with PC-3 prostate. The growth in the assay on SK-MEL-5 melanoma is 82.2%; in the assay with UACC-62 melanoma, 76.1%; with LOX IMVI melanoma, 10.8%; in the assay with SK-MEL-28 melanoma, 71.2%; in the assay with SK-MEL-2 melanoma, 87.3%; in the assay on EKVX NSCLC, 49.7%. The growth was 16.3% with SN12C renal; 12% in the assay with UO-31 renal; -6.39% (active) in the assay on TK-10 renal; -2.97% (active) in the assay on ACHN renal; 50.9% in the assay with CAKI-1 renal; 41.4% with A498 renal. The growth in the assay with CCRF-CEM leukemia was 53.9%; in the assay on MOLT-4 leukemia, 84.6%.
Consider `Brc1ccc(-c2cc(-c3ccc4c(c3)OCCO4)n[nH]2)s1`, for which the growth was 19.2% with HCT-15 colon; 11.1% in the assay on HT29 colon; 7.95% (active) in the assay on SNB-75 CNS; 42.6% in the assay on SNB-19 CNS; 27.8% in the assay with U251 CNS; 50% with PC-3 prostate. The growth with SK-MEL-5 melanoma was 12.1%; with UACC-62 melanoma, 49.5%; in the assay with LOX IMVI melanoma, 41.7%; in the assay with SK-MEL-28 melanoma, 57.8%; in the assay on SK-MEL-2 melanoma, 55.3%; in the assay with EKVX NSCLC it was 48.4%. Also, the growth is 54.3% with SN12C renal; 44.5% with UO-31 renal; 105% with TK-10 renal; 47.9% in the assay with ACHN renal; 31.7% in the assay with CAKI-1 renal; 40.3% with A498 renal. Further, the growth was 18.1% in the assay on CCRF-CEM leukemia and 19.3% with MOLT-4 leukemia.

(Values after PubChem BioAssay (NCI).)
